# Inconclusive results are not listed. A call without a number means that no potency is given here. The source made the active and inactive calls. Calls come from the whole dose curve; as a rule, active = well fitted inhibition curve with a large enough effect; inconclusive = small, poorly fitted or top-dose-only effect; inactive = flat fitted curve, though single readings scatter.
# Biological target: Glutathione peroxidase 1 (Homo sapiens) (UniProt P07203)
# Assay: Primary qHTS Assay for Inhibitors of Recombinant Selenoprotein Glutathione Peroxidase 1 (GPX1) (AID 1845191); note: nearly all actives have a fitted effect of over 65% in size
# Settings: recombinant GPX1, GR-coupled NADPH fluorescence, 15 min; series mostly up to 48.8 µM
# In short: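 GR-coupled readout: NADPH consumption tracked by fluorescence, ex 340/em 450 nm, at t=0 and after 15 min at RT. Final mix 10 nM GPX1, 1 mM GSH, 0.5 mM CHP, 0.5 mM NADPH, 100 nM GR, 0.01% BSA, following 30 min enzyme–compound preincubation.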
# Sequence of Glutathione peroxidase 1 (Homo sapiens) (P07203 whole entry, looked up): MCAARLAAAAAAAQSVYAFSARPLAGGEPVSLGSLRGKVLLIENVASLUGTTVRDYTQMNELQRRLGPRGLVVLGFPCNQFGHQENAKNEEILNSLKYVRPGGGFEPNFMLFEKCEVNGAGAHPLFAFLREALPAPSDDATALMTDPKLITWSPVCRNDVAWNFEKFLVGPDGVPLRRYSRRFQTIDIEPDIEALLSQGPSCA
row,SMILES,Potency
1,CCn1c(=O)c(-c2ccc(Cl)cc2Cl)cc2cnc(Nc3ccc(N4CCNCC4)c(F)c3)nc21,inactive
2,CCOc1ccc(-n2c([C@@H](C)N(Cc3cccnc3)C(=O)Cc3ccc(OC(F)(F)F)cc3)nc3ncccc3c2=O)cc1,inactive
3,CNc1nc(Nc2ccc(C(=O)N3CCOCC3)cc2OC)nc2[nH]cc(Cl)c12,inactive
4,COc1ccccc1-c1ccc(-c2cn(C(=O)N3CCCCC3Cc3ccccc3)nn2)cc1 (centres undefined),inactive
5,C=C1C(=O)O[C@@H]2C3C(=C(C)[C@@H](O)[C@@H](OC(=O)/C(=C/C)COC(C)=O)[C@@H]12)C(=O)[C@H]1O[C@@]31C (some centres undefined),inactive
6,COc1ccccc1C(=O)Nc1cc2c(cc1N1CCCC1)n(C)c(=O)n2C,inactive
7,Cc1cc(C(=O)Nc2cc(Nc3ccc4c(/C=C/c5ccccn5)n[nH]c4c3)ccc2F)n(C)n1,inactive
8,N#Cc1ccc(COc2ccc(-c3cccc4nc(NC(=O)C5CC5)nn34)cc2)cn1,inactive
9,COc1cc(CN(CCN)C(=O)c2cccs2)ccc1OCc1ccccc1,inactive
10,C=C1C(=O)O[C@@H]2C(OC(=O)/C(C)=C\C)/C(C)=C\C(=O)/C=C(\C)C[C@H](O)[C@@H]12 (some centres undefined),inactive
11,CCOC(=O)c1csc(Nc2ccc(Cl)cc2)n1,inactive
12,CNc1nc(NCc2ccc(NS(C)(=O)=O)cc2Cl)cc(-c2ccccn2)n1,inactive
13,CC(=O)O[C@H]1CC2C(COC(=O)CC(C)C)=CO[C@@H](OC(=O)CC(C)C)C2[C@]12CO2 (some centres undefined),inactive
14,CCCN(CCc1ccsc1)C1CCc2c(O)cccc2C1 (centres undefined),inactive
15,O=C(Nc1ccc(Cl)cc1)Nc1cccc(-c2cccc(N3CCCC3)n2)c1,inactive
16,O=C(O)C1=CO[C@@H](O[C@@H]2O[C@H](CO)[C@@H](O)[C@H](O)[C@H]2O)[C@@H]2C(CO)=CC[C@H]12,inactive
17,C/C=C(\C)C(=O)O[C@H]1C=C(CO)C(=O)[C@H](OC(C)=O)[C@H]1C(C)C,inactive
18,Cc1ccc(O)cc1Nc1ccnc(Nc2cccc(C(N)=O)c2)n1,inactive
19,COc1cc2ncnc(Nc3ccc(F)c(Cl)c3)c2cc1O,inactive
20,COC1CCN(c2cccc(-c3cc(NC(C)=O)nc(-n4nc(C)cc4C)n3)n2)CC1,inactive

row,SMILES,Potency
1,C[C@@H]1CC[C@@]23CC[C@]4(C)[C@@](C=CC5[C@@]6(C)CC[C@H](O)C(C)(C)C6CC[C@]54C)(OC2=O)C3[C@H]1C (some centres undefined),inactive
2,CC[C@H](C(=O)Nc1ccccc1N1CCCC1)c1ccccc1,inactive
3,Nc1nc2c(cnn2CCCc2ccc(O)cc2)c2nc(-c3ccco3)nn12,inactive
4,O=C(Nc1ccc(-c2ccc(Cl)c(Cl)c2)cc1)C1=C(O)c2ccccc2S(=O)(=O)N1,inactive
5,CC(C)c1ccc(-c2cc(=O)c3ccccc3o2)cc1,inactive
6,Nc1nc2c(nc(Br)n2[C@@H]2O[C@@H]3COP(=O)(O)O[C@H]3[C@H]2O)c(=O)[nH]1,inactive
7,CC(=O)O[C@@H]1[C@@H](O)[C@H](O[C@@H]2[C@@H](O)[C@@H](O)[C@H](O[C@H]3[C@H](O[C@H]4[C@H](O[C@H]5CC[C@@]6(C)C(CC[C@]7(C)C6CC=C6[C@@H]8CC(C)(C)CC[C@]8(C(=O)O)CC[C@]67C)[C@]5(C)CO)O[C@H](CO)[C@@H](O)[C@@H]4O)OC[C@@H](O)[C@@H]3O)O[C@H]2C)OC[C@H]1O (some centres undefined),inactive
8,CC(C)Nc1nc(Nc2ccccc2)nc(-c2ccccc2)n1,inactive
9,O=C(Nc1ccc2[nH]nc(-c3ccncc3)c2c1)[C@@H]1CCN(CC(=O)N2CCN(c3ccc(-c4ncccn4)cc3)CC2)C1,inactive
10,O=C(O)c1cccc(-c2ccc(-c3cn(C(=O)N4CCCCC4Cc4ccccc4)nn3)cc2)c1 (centres undefined),inactive
11,CN(C)Cc1ccc(-c2cnn3c(-c4cccc(NC(=O)c5cccc(C(F)(F)F)c5)c4)ccnc23)cc1,inactive
12,O=C(Nc1nnc(-c2ccc3c(c2)OCCO3)o1)C1CCCCC1,inactive
13,O=C(NCCN1CCC(n2c(=O)[nH]c3ccccc32)CC1)c1ccc2ccccc2c1,inactive
14,COc1ccccc1C(=O)Nc1cccc(NC(=O)c2cccc(C)c2)c1,inactive
15,COc1cc2c(cc1O)C1(Cc3ccc4c(c3C1O)OCO4)[N+](C)([O-])CC2 (centres undefined),inactive
16,COc1ccc2nc(-c3cc(OC)c(OC)c(OC)c3)cc(C(=O)NCC(=O)Nc3ccc(C(C)=O)cc3)c2c1,inactive
17,c1ccc(-c2cnn3cc(-c4ccc(OCCN5CCOCC5)cc4)cnc23)cc1,inactive
18,CN1CCN(C2=Nc3ccccc3Nc3ccc(Cl)cc32)CC1,inactive
19,NCC1CCN(c2nccc(-c3ccc4ccccc4c3)n2)CC1,inactive

# Source: PubChem BioAssay (NCATS)
